FadD28 FP inh – blocks FadD28 binding to the bisubstrate probe; hit rate 0.22% among 360,000; inhibition, % at 12.5 µM; AID 588549; fluorescence polarization; in the data active = inhibition above about 8.5%, passing the limit was not always enough
Mtb FBA inh – inhibits M. tuberculosis FBA enzyme | P9WQA3 | purified M. tuberculosis FBA, fluorescence read-out | inhibition, % at 1 µM | hit rate 2.3% among 360,000;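 also: 0% = vehicle and 100% = reference inhibitor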
Target sequence (P9WQA3 whole entry, looked up): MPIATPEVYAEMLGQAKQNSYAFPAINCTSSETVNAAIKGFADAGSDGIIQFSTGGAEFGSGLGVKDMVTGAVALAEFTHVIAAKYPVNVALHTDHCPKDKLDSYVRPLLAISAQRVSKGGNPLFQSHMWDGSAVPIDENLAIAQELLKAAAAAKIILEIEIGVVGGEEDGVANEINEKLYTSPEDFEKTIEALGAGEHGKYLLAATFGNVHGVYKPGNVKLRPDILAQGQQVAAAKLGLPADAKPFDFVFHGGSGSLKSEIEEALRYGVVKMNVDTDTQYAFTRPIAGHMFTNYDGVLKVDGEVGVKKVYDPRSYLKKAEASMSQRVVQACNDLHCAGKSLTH
GDH-TPI counter-1 – GDH-TPI coupled enzyme inhibition counter-screen. GDH-TPI coupled enzyme counterscreen, NADH absorbance. inhibition, % at 4.8 µM. hit rate 1.2% among 360,000. AID 588335; in the data active = inhibition above about 30%;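 also: 0% = DMSO wells and 100% = wells lacking the enzyme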
SARS 3CLpro inh – SARS-CoV 3CLpro protease inhibition; P0C6X7; recombinant SARS-CoV 3CLpro, quenched FRET peptide cleavage; inhibition, % at 6 µM; hit rate 0.14% among 290,000; AID 1706; in the data active = inhibition above about 12%
BioA inh – inhibitors of Mycobacterium tuberculosis BioA enzyme | purified M. tuberculosis BioA enzyme, plate reader | inhibition, % at 9.99 µM | hit rate 0.096% among 360,000; in the data active = inhibition above about 40%
Mtb FBA confirm – Mtb FBA inhibition, confirmed; purified M. tuberculosis FBA, fluorescence read-out; shares compounds with Mtb FBA inh; inhibition, % at 1 µM; hit rate 78% among 5,600;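 also: 0% = vehicle wells and 100% = reference inhibitor wells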
GDH-TPI counter-2 – GDH-TPI inhibition counter-screen for FBA inhibitors | shares compounds with Mtb FBA inh | hit rate 81% among 5,600 | GDH-TPI coupled enzyme counterscreen, fluorescence | inhibition, % at 1 µM; in the data active = inhibition above about 10%
* marks the source's active call; other numbers are inactive results; . = no result shown; + = active, no number. Compounds with a hit are over-represented: about 3.1% of the library has one in this group of screens. Rule as the data show it, unless noted: active = inhibition above about 27%; inactive = the rest.

SMILES	FadD28 FP inh	Mtb FBA inh	GDH-TPI counter-1	SARS 3CLpro inh	BioA inh	Mtb FBA confirm	GDH-TPI counter-2
CCOC(=O)c1sc(C)c2c1NC(C)(c1cccs1)NC2=O (configuration not stated)	-3	35*	10	-3	1	147*	109*
Cc1ccccc1NC(=O)c1cc2c(=O)n3cccc(C)c3nc2s1	-3	3	16	-1	-1	.	.
c1nc2sc3c(c2c2nnnn12)CCC3	-1	36*	2	2	-2	10	3
CCOC(=O)C1CCCN(C(=O)C2COc3ccccc3O2)C1 (configuration not stated)	-2	2	4	.	1	.	.
Fc1ccc(CNc2cnccn2)cc1	0	71*	18	-4	.	-3	-5
CCN(CC)c1ccc2cc(/C(N)=N/NC(=O)c3cccs3)c(=O)oc2c1	.	.	.	-1	.	.	.
COc1ccc(-c2ccc(/C=N/NC(=O)Cc3nnc(N)s3)o2)cc1Cl	-6	29*	38*	-1	-1	54*	30*
Cc1c(C)c2ccc(OCC(=O)NCCN3CCOCC3)c(C)c2oc1=O	-1	47*	3	2	6	+	+
Cc1[nH]n(-c2ccccc2)c(=O)c1C=Nc1cnc2ccccc2c1	-2	34*	20	3	1	13	0
O=C(NCC[C@@H]1CC[C@@H](NS(=O)(=O)c2cccc(F)c2)[C@@H](CO)O1)C1CCOCC1	.	.	.	.	-2	.	.
CCCc1cc(=O)oc2cc(C)cc(OCC(=O)NC3CC3)c12	1	93*	14	-2	-1	1	2
O=C1OCc2cccc3cccc1c23	-2	50*	23	0	-1	198*	174*
CC1(C)Cc2c(C#N)c(N3CCOCC3)nc(-c3ccccc3)c2CO1	-4	25	5	5	2	.	.
Cc1cccn2c(=O)c3cc(C(=O)NCCc4ccccc4)sc3nc12	-2	35*	6	-1	-1	0	2
C[C@@H]1CN([C@@H](C)CO)C(=O)c2cc(-c3ccccc3)cnc2O[C@H]1CN(C)C(=O)Cc1ccccn1	.	.	.	.	-1	.	.
CC(=O)N1CCC2(CC1)CC(=O)c1cc(OCC(=O)N3CCN(C)CC3)ccc1O2	-2	59*	16	-3	-1	56*	47*
Cc1cc(=O)oc2c(C)c(OCC(=O)N3CCN(c4ccc(F)cc4)CC3)ccc12	0	6	24	-2	5	.	.
CCC(C)/C(C)=N/NC(=O)C1COc2ccccc2O1 (configuration not stated)	-4	1	3	2	.	.	.
CN1C(=O)c2ccc(NC(=O)c3ccc(Cl)cc3Cl)cc2C1=O	0	38*	4	-6	-1	95*	70*
O=C(NC1CCCC1)c1cc2c(ccc3ccccc32)o1	-1	40*	-3	-2	0	107*	80*
CCOC(=O)c1sc2nc(C)nc(NCc3ccc(Cl)cc3)c2c1C	0	18	7	1	-1	.	.
C[C@@H]1CN([C@@H](C)CO)C(=O)Cc2cc(NS(=O)(=O)c3ccc(F)cc3)ccc2O[C@H]1CN(C)S(=O)(=O)c1ccc(Cl)cc1	.	.	.	.	-8	.	.
Cc1coc2c1c(C)cc1oc(=O)c(CC(=O)N[C@H](C(=O)O)C(C)C)c(C)c12	-1	76*	11	1	-2	51*	49*
O=C1NN=C2CCCCCCC12 (configuration not stated)	-1	29*	11	.	-1	85*	70*
COc1cc(/C=N/NC(=O)c2ccccc2)ccc1O	-3	-2	18	3	.	.	.
SMILES	FadD28 FP inh	Mtb FBA inh	GDH-TPI counter-1	SARS 3CLpro inh	BioA inh	Mtb FBA confirm	GDH-TPI counter-2
Cc1c(C)c2ccc(OCC(=O)NC3CCN(Cc4ccccc4)CC3)c(C)c2oc1=O	-2	38*	7	-10	0	60*	48*
COc1ccc(NC(=O)N(C)C[C@H]2Oc3c(NC(=O)Nc4ccc(C(F)(F)F)cc4)cccc3C(=O)N([C@H](C)CO)C[C@H]2C)cc1	.	.	.	.	-1	.	.
COc1cc(NC(=O)COc2cc(C)cc3oc(=O)cc(C)c23)cc(OC)c1OC	0	5	3	.	-1	.	.
NC(=O)c1nc(-c2ccccc2)c(-c2ccccc2)[nH]c1=O	0	67*	13	.	.	37*	22*
COc1ccc(-c2coc3c(CN4CCOCC4)c(O)ccc3c2=O)cc1	-2	41*	8	2	0	63*	50*
COC(=O)c1[nH]c2cccc(OC)c2c1NC(=O)CN1CC(C)OC(C)C1 (configuration not stated)	0	11	-2	-5	-1	.	.
CCC(CC)C(=O)Nc1nnc(-c2cccs2)s1	-4	36*	12	1	0	88*	75*
CC(C)NC(=O)N(C)C[C@@H]1OCCCC[C@H](C)Oc2ccc(NC(=O)Nc3ccc(F)cc3)cc2C(=O)N([C@@H](C)CO)C[C@H]1C	.	.	.	.	-2	.	.
Cc1cc(=O)oc2cc(OCC(=O)N3CCOCC3)c(Cl)cc12	-4	109*	17	.	-1	+	+
O=c1oc2cc(O)ccc2cc1-c1nc2c(s1)CCc1ccccc1-2	-2	38*	-7	-2	.	.	+
Cn1c(=O)c2cc(NC(=S)NC3CC3)ccc2n1C/C=C/c1ccccc1	1	34*	7	.	0	70*	54*
Nc1nc2ccccc2n1C(=O)c1ccccc1	-3	1	6	3	.	.	.
O=C(O)C1CC=C(Cl)CC1C(=O)NC1CCCCC1 (configuration not stated)	1	28*	4	2	0	160*	108*
COC(=O)c1ccc(C(=O)OC)c(NC(=O)CCC(=O)O)c1	-1	28*	18	-1	.	33*	23*
COC(=O)CNC(=O)c1cc(OC)cc(OC)c1	-1	2	-1	-1	.	.	.
O=C(CCCOc1ccc(Cl)cc1Cl)Nc1ccc(O)cc1C(=O)O	2	30*	26	3	4	+	+
O=C(C[C@H]1C=C[C@H](NS(=O)(=O)c2ccc(F)cc2)[C@@H](CO)O1)NC1CCCCC1	.	.	.	.	-1	.	.
[O-]/C(=C(\C(=S)Nc1cccc2ccccc12)[n+]1cccc(CO)c1)c1ccc(Cl)s1	-4	31*	3	2	.	151*	129*
COCC(=O)N1C[C@@H](C)[C@@H](OC)CN(C)C(=O)c2cc(NC(=O)c3ccc(OC)cc3)ccc2OC[C@@H]1C	.	.	.	.	0	.	.
CCCNC(=O)N1C[C@@H](O)COC[C@H]2O[C@@H](CC(=O)NCc3ccncn3)CC[C@@H]21	.	.	.	.	0	.	.
